CBX7 AlphaScr – blocks human CBX7 binding to H3K27me3 peptide. O95931. AlphaScreen His6-CBX7 / biotin-H3K27me3 peptide binding; stronger effect = lower value. normalised signal (fraction of DMSO) (test concentration not listed). actives 1.1% (n = 66,000); in the data active means normalised signal below about 0.5
Target sequence (O95931 whole entry, looked up): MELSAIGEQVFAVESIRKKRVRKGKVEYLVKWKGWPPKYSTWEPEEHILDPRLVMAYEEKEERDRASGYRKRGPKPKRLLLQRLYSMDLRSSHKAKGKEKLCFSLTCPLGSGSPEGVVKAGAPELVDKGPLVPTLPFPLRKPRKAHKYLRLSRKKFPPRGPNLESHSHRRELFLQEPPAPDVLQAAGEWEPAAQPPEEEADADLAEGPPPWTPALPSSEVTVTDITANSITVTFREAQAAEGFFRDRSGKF
Starred values were filed as active, the others as inactive. This excerpt belongs to a sample that is enriched for hits.

SMILES	CBX7 AlphaScr
Cc1ccccc1Nc1c(-c2cccnc2)nc2cccc(C)n12	0.92
Cc1ccc(CNC(=O)CN2C(=O)COc3ccc(Cl)cc32)cc1	1.4
CCCCN(CCCC)S(=O)(=O)c1ccc(C(=O)Nc2nnc(COC)o2)cc1	0.16*
O=C(CCCN1C(=O)c2cccnc2C1=O)N1CCN(c2ccccc2)CC1	0.49*
Cc1ccccc1Nc1nc(-c2c(C)nc3ccccn23)cs1	0.88
Cc1nccc2[nH]c(=O)c(C(=O)NC3CCCC(C)C3C)cc12 (configuration not stated)	0.96
CCCCN(CCCC)S(=O)(=O)c1ccc(C(=O)Nc2nnc(-c3ccccc3Cl)o2)cc1	1
Cc1ccccc1Nc1c(-c2ccccn2)nc2cnccn12	0.8
Cc1ccc2c(c1)-c1c(cnn1CC(=O)Nc1ccc(F)cc1F)CO2	1
CCc1ccc2oc(-c3ccc(NC(=O)c4cc(OC)cc(OC)c4)cc3)nc2c1	0.95
Cc1nc(Nc2cccc(Cl)c2)c2c3c(sc2n1)CCCC3	1.1
COc1ccc(C(=O)CSc2nnc(Cc3cc(=O)[nH]c(=O)[nH]3)n2-c2cccc(OC)c2)cc1	0.91
Cc1cc2cc(CCNC(=O)Cc3ccccc3)c(=O)[nH]c2cc1C	1
O=C(NC1CCCCCC1)C1=CCN(S(=O)(=O)c2ccc(Br)cc2)CC1	1
CC(C)Cc1ccc(-c2csc(Nc3ccc(F)cc3)n2)cc1	0.8
Cc1oc(-c2ccc(Cl)cc2)nc1CSCC(=O)NCc1cccnc1	0.94
CCOC(=O)c1cnc2c(OC)cccc2c1N1CCN(CC)CC1	1
COc1ccccc1NC(=O)CNC(=O)c1nn(-c2ccc(OC)c(OC)c2)c(=O)c2ccccc12	1.2
COC(=O)c1c(NC(=O)c2ccc(OCc3ccccc3Cl)c(OC)c2)sc(C)c1C	1.2
O=C(Nc1ccc2[nH]c(=O)[nH]c2c1)C1COc2ccccc2O1 (configuration not stated)	1
O=C(CN1C(=O)COc2ccc(Cl)cc21)NCc1ccc(F)cc1	0.42*
COc1ccc(CNC(=O)c2cnc3ccccn3c2=O)cc1	0.85
Oc1ccc(-c2nc(-c3ccc(-c4ccccc4)cc3)c(-c3ccc(-c4ccccc4)cc3)[nH]2)cc1	0.61
COc1ccc(-c2cn(-c3ccc(Cl)cc3)c(SCC(=O)Nc3ccc(F)cc3)n2)cc1OC	0.45*
O=C(CCc1cn(Cc2ccccc2)c2ccccc12)NCCN1CCOCC1	0.97
SMILES	CBX7 AlphaScr
Cc1ccc(-c2nc(CS(=O)(=O)CC(=O)NC3CCCC(C)C3C)c(C)o2)cc1 (configuration not stated)	1.1
CCCCc1ccc(-c2nc(Nc3ccc(Oc4ccccc4)cc3)c3ccccc3n2)cc1	1.3
COc1ccccc1-c1cc(C(=O)Nc2c(C)nn(Cc3ccccc3C)c2C)no1	1.1
COc1cccc(CNc2ccc3c(c2)ncn3-c2ccccc2)c1OC	0.26*
Brc1ccc2nc(-c3ccccn3)c(Nc3ccc4c(c3)OCO4)n2c1	0.66
COc1ccc(C2C(C(=O)Nc3cc(C)ccn3)=C(C)NC3=C2C(=O)CC(C)(C)C3)c(OC)c1 (configuration not stated)	1.1
Brc1ccc(CNc2ccc3c(c2)ncn3-c2ccccc2)cc1	0.24*
Cc1ccn2c(NC(=O)C3CCCCC3)c(-c3ccc(F)cc3)nc2c1	1
CCOc1ccc(NS(=O)(=O)c2ccc3[nH]cc(C(=O)NCc4cccnc4)c(=O)c3c2)cc1	0.87
CCOC(=O)c1cnc2cc(Cl)c(OC)cc2c1Nc1ccccc1F	0.92
COc1ccc(-n2c(C)ccc2-c2ccccc2)nc1	0.86
COC(=O)CNc1c(-c2ccccn2)nc2ccc(Br)cn12	0.063*
O=C(c1ccc2nc(-c3ccco3)c(-c3ccco3)nc2c1)N1CCc2ccccc2C1	0.015*
CCN(CCCNS(=O)(=O)c1ccc2c(c1)CCN2C(C)=O)c1ccccc1	0.86
COc1ccc(N2CCN(c3oc(COc4ccc(Cl)cc4)nc3C#N)CC2)cc1	0.56
COc1ccc(NC(=O)CCn2nc(-c3ccccc3)c3ccccc3c2=O)cc1	0.98
Cc1cccc(NC(=O)CSc2nccn2-c2ccc(Cl)cc2)c1C	0.44*
Cc1ccc(S(=O)(=O)Nc2ccccc2C(=O)Nc2nc3ccc(Br)cc3s2)cc1	0.77
COc1ccc(CNc2ccc3c(c2)nc(C)n3Cc2ccccc2)cc1OC	0.4*
Cc1ccc(-c2csc(Nc3ccc(F)cc3)n2)cc1	0.94
O=C(NCc1ccccn1)C(=O)Nc1ccc2c(c1)OCO2	0.99
CC(CNC(=O)c1cnn(-c2ccccc2)c1-n1cccc1)c1ccccc1 (configuration not stated)	1
Cc1sc2nc[nH]c(=O)c2c1S(=O)(=O)N1CCN(c2ncccn2)CC1	0.98
Cc1ccccc1NC(=O)c1cc2c(n(-c3ccc(Cl)cc3)c1=O)CCCC2=O	0.96
Cc1ccc(Nc2c(-c3c[nH]c4ccccc34)nc3cccc(C)n23)cc1	0.87
SMILES	CBX7 AlphaScr
CCN(CCNC(=O)c1cc(Nc2cc(OC)ccc2OC)nc2ccccc12)c1ccccc1	0.91
COc1ccc(/C=C/c2cc(C(F)(F)F)[nH]c(=O)n2)cc1OC	0.88
CCOc1cc2c(cc1OCC)C1C(C(=O)Nc3ccccc3C)c3ccccc3C(=O)N1CC2 (configuration not stated)	1.1
COc1ccc(-c2[nH]c(-c3cc(OC)c4c(c3)OCO4)nc2-c2ccccc2)cc1	0.68
CCOC(=O)C1CC1C1NCCc2c1[nH]c1ccccc21 (configuration not stated)	1.2
Cc1ccccc1Nc1c(-c2ccc(Cl)cc2)nc2cccc(C)n12	0.94
COCCN(CCOC)S(=O)(=O)c1ccc(C(=O)Nc2nc3c(Cl)cccc3s2)cc1	1
Cc1cc(=O)oc2c(CN3CCCC3)c(O)ccc12	1.1
CCCCCc1ccc(-c2nc(Cc3ccccc3)no2)cc1	1.4
Cc1ccc2c(c1)C(c1ccccc1)N(C(=O)C1CCCCC1)CC(=O)N2 (configuration not stated)	0.95
Cc1cccc2nc(-c3ccncc3)c(Nc3ccc4c(c3)OCO4)n12	0.99
CCC(=O)N1CCc2cc(S(=O)(=O)Nc3ccc(C)cc3C)ccc21	0.8
COc1cccc(CNc2ccc3c(c2)nc(C)n3Cc2ccccc2)c1OC	0.31*
COc1ccc2c(c1)CCc1sc(NC(=O)c3cccc(F)c3)nc1-2	1.1
c1ccc(-c2nnc3ccc(NCCN4CCOCC4)nn23)cc1	1.2
CC(=O)N1CCN(CC(O)COc2ccc(Br)cc2)CC1 (configuration not stated)	0.46*
CCOC(=O)c1cnc2ccc(OC)cc2c1Nc1cccc(OC)c1	0.77
Cc1ccccc1OCc1nc(C#N)c(N2CCN(c3ccccc3)CC2)o1	0.42*
CCOC(=O)c1cnc2c(OC)cccc2c1N1CCC(Cc2ccccc2)CC1	0.42*
CN(C)c1ccc(-c2nc3sc4c(c3c(=O)[nH]2)CCCC4)cc1Br	1.1
COc1ccc(-c2csc(Nc3cccc(C(F)(F)F)c3)n2)cc1F	0.75
Cc1ccc(OCc2nc(C#N)c(N3CCC(C(N)=O)CC3)o2)cc1	0.88
COc1ccc(C2CC(=O)c3c([nH]c(C(=O)OCCc4ccccc4)c3C)C2)cc1 (configuration not stated)	0.98
COc1ccc(-c2csc(Nc3ccccc3OC)n2)cc1Br	0.81
Cc1noc(C)c1S(=O)(=O)N1CCCC(C(=O)Nc2cc(F)ccc2F)C1 (configuration not stated)	1
Cc1cccc2c3c([nH]c12)CCN(CCCC(=O)c1ccc(F)cc1)C3	0.74
